We go through 14 sequences from paper PMC8384837, “Expanding the binding specificity for RNA recognition by a PUF domain”.

Numbering of substitutions follows the chain as printed.

What all share (test): yeast three-hybrid, YBZ-1, SC-Leu-His + 0.5 mM 3-AT, 4 days
Common to all, as to conditions: tags: N-Gal4 AD-HA kept; label: inside an RPR1-promoter hybrid RNA with tandem MS2 sites; ssRNA

For one test, the target named is PUM1 PUF domain R3-IWS (Homo sapiens, UniProt Q14671 828-1176, C935I;R936W;Q939S). In a few lines: (§1)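 Sequencing with Illumina followed PCR amplification of the repeat regions from transformants grown four days on SC-Leu (input) or SC-Leu-His + 0.5 mM 3-AT (selection). The transformants were strain YBZ-1 with a LexA–MS2 coat fusion and a HIS3 reporter, carrying Pumilio-1 PUF domain libraries and matching RNA elements. The interaction score is the log change in variant frequency from input to selection, computed in log2 with a pseudocount of 1 for absent variants.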

A further test has as its target PUM1 PUF domain R1-YSR (Homo sapiens, UniProt Q14671 828-1176, S863Y;R864S;Q867R). A digest of the protocol:
as §1

Another test has as its target PUM1 PUF domain R1-RVS (Homo sapiens, UniProt Q14671 828-1176, S863R;R864V;Q867S). A digest of the protocol:
as §1

For the next test, the target named is PUM1 PUF domain R1-RGS (Homo sapiens, UniProt Q14671 828-1176, S863R;R864G;Q867S). In a few lines:
as §1

Another test deals with PUM1 PUF domain R3-PWH (Homo sapiens, UniProt Q14671 828-1176, C935P;R936W;Q939H). In a few lines:
as §1

The next test has as its target PUM1 PUF domain R3-RNE (Homo sapiens, UniProt Q14671 828-1176, C935R;R936N;Q939E). In a few lines:
as §1

The next test has as its target PUM1 PUF domain R3-EFL (Homo sapiens, UniProt Q14671 828-1176, C935E;R936F;Q939L). A digest of the protocol: as §1
The target of another test is PUM1 PUF domain R3-RVS (Homo sapiens, UniProt Q14671 828-1176, C935R;R936V;Q939S). In a few lines: as §1
The target of a further test is PUM1 PUF domain R8-IFR (Homo sapiens, UniProt Q14671 828-1176, N1122I;Y1123F;Q1126R). A digest of the protocol:
as §1

For a further test, the target named is PUM1 PUF domain R5-CQR (Homo sapiens, UniProt Q14671 828-1176, R1008Q;Q1011R). In a few lines: as §1
The next test concerns the target PUM1 PUF domain R4-WSR (Homo sapiens, UniProt Q14671 828-1176, N971W;H972S;Q975R). In a few lines: as §1
The target in another test is PUM1 PUF domain R5-MRR (Homo sapiens, UniProt Q14671 828-1176, C1007M;Q1011R). In a few lines: as §1
For a further test, the target named is T1, PUM1 PUF domain R6-FYS (Homo sapiens, UniProt Q14671 828-1176, N1043F;Q1047S).
T1 sequence: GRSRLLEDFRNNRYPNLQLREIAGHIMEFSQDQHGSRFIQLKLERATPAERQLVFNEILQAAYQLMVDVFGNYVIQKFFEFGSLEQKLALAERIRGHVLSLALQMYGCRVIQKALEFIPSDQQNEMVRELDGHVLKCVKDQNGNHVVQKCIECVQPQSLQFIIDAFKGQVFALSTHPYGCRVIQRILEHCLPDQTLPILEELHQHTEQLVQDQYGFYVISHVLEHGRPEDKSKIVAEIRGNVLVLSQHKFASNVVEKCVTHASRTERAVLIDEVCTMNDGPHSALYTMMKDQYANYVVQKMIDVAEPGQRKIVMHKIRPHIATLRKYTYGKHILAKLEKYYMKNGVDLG
In a few lines:
as §1

The next test deals with T2, PUM1 PUF domain R6-GYR (Homo sapiens, UniProt Q14671 828-1176, N1043G;Q1047R).
T2 sequence: T1 sequence with F216G, S220R
In a few lines: as §1

The next test has as its target PUM1 PUF domain R4-CNI (Homo sapiens, UniProt Q14671 828-1176, N971C;H972N;Q975I). A digest of the protocol: as §1
The target of another test is PUM1 PUF domain R5-TSR (Homo sapiens, UniProt Q14671 828-1176, C1007T;R1008S;Q1011R). In a few lines: as §1
In a further test the target is PUM1 PUF domain R5-QQR (Homo sapiens, UniProt Q14671 828-1176, C1007Q;R1008Q;Q1011R). In a few lines: as §1
A further test has as its target PUM1 PUF domain R5-RKI (Homo sapiens, UniProt Q14671 828-1176, C1007R;R1008K;Q1011I). A digest of the protocol:
as §1

In another test the target is T3, PUM1 PUF domain R6-NHR (Homo sapiens, UniProt Q14671 828-1176, Y1044H;Q1047R).
T3 sequence: T1 sequence with F216N, Y217H, S220R
In a few lines: as §1

The target of the next test is PUM1 PUF domain R2-LFC (Homo sapiens, UniProt Q14671 828-1176, N899L;Y900F;Q903C). A digest of the protocol: as §1

As to “GGCUAGAACUAGUGGAUCCCCCGGCGCCCGGCGGCUCGAGCCCGGGUAAGUGUAAGUAGUCUGCAUGCCGCCGGGCGCCAUGCCUGCAGGUCGACUCUAGAAAACAUG”, the binding signal in the test with PUM1 PUF domain R3-IWS was 6.08 log2 enrichment (interaction score).

On to “GGCUAGAACUAGUGGAUCCCCCGGCGCCCGGCGGCUCGAGCCCGGGUAAGUGUAAAUCGUCUGCAUGCCGCCGGGCGCCAUGCCUGCAGGUCGACUCUAGAAAACAUG”, for which the binding signal with PUM1 PUF domain R1-YSR was 4.84 log2 enrichment (interaction score); with PUM1 PUF domain R1-RVS, 4.31 log2 enrichment (interaction score); with PUM1 PUF domain R1-RGS it was 2.68 log2 enrichment (interaction score).

In the case of “GGCUAGAACUAGUGGAUCCCCCGGCGCCCGGCGGCUCGAGCCCGGGUAAGUGUAAUUAGUCUGCAUGCCGCCGGGCGCCAUGCCUGCAGGUCGACUCUAGAAAACAUG”, the binding signal was 4.06 log2 enrichment (interaction score) with PUM1 PUF domain R3-PWH, 2.81 log2 enrichment (interaction score) with PUM1 PUF domain R3-RNE, 2.29 log2 enrichment (interaction score) in the test with PUM1 PUF domain R3-EFL and 2.78 log2 enrichment (interaction score) with PUM1 PUF domain R3-RVS.

As for “GGCUAGAACUAGUGGAUCCCCCGGCGCCCGGCGGCUCGAGCCCGGGUAAGUGUAAAUUGUCUGCAUGCCGCCGGGCGCCAUGCCUGCAGGUCGACUCUAGAAAACAUG”, the results for the binding signal with PUM1 PUF domain R1-YSR, in the test with PUM1 PUF domain R1-RVS and with PUM1 PUF domain R1-RGS were 5.97 log2 enrichment (interaction score), 3.69 log2 enrichment (interaction score) and 2.53 log2 enrichment (interaction score), respectively.

Regarding “GGCUAGAACUAGUGGAUCCCCCGGCGCCCGGCGGCUCGAGCCCGGGUAAGCGUAAAUAGUCUGCAUGCCGCCGGGCGCCAUGCCUGCAGGUCGACUCUAGAAAACAUG”, the binding signal with PUM1 PUF domain R8-IFR is 4.56 log2 enrichment (interaction score).

As for “GGCUAGAACUAGUGGAUCCCCCGGCGCCCGGCGGCUCGAGCCCGGGUAAGUGUGAAUAGUCUGCAUGCCGCCGGGCGCCAUGCCUGCAGGUCGACUCUAGAAAACAUG”, the binding signal with PUM1 PUF domain R5-CQR was 0.8 log2 enrichment (interaction score).

Regarding “GGCUAGAACUAGUGGAUCCCCCGGCGCCCGGCGGCUCGAGCCCGGGUAAGUGUAAAUGGUCUGCAUGCCGCCGGGCGCCAUGCCUGCAGGUCGACUCUAGAAAACAUG”, the binding signal with PUM1 PUF domain R1-RVS was 1.89 log2 enrichment (interaction score); with PUM1 PUF domain R1-RGS, 0.85 log2 enrichment (interaction score).

Consider “GGCUAGAACUAGUGGAUCCCCCGGCGCCCGGCGGCUCGAGCCCGGGUAAGUGUAUAUAGUCUGCAUGCCGCCGGGCGCCAUGCCUGCAGGUCGACUCUAGAAAACAUG”, for which, in the test with PUM1 PUF domain R4-WSR, the binding signal is 1.87 log2 enrichment (interaction score).

On to “GGCUAGAACUAGUGGAUCCCCCGGCGCCCGGCGGCUCGAGCCCGGGUAAGUGUAAAUAGUCUGCAUGCCGCCGGGCGCCAUGCCUGCAGGUCGACUCUAGAAAACAUG”, for which the binding signal with PUM1 PUF domain R5-MRR was 1.43 log2 enrichment (interaction score); with PUM1 PUF domain R3-EFL, 5.34 log2 enrichment (interaction score); with PUM1 PUF domain R6-FYS, 2.53 log2 enrichment (interaction score); in the test with PUM1 PUF domain R6-GYR, 6.45 log2 enrichment (interaction score).

On to “GGCUAGAACUAGUGGAUCCCCCGGCGCCCGGCGGCUCGAGCCCGGGUAAGUGUACAUAGUCUGCAUGCCGCCGGGCGCCAUGCCUGCAGGUCGACUCUAGAAAACAUG”, for which the binding signal is 2.55 log2 enrichment (interaction score) in the test with PUM1 PUF domain R4-WSR and 3.63 log2 enrichment (interaction score) with PUM1 PUF domain R4-CNI.

Consider “GGCUAGAACUAGUGGAUCCCCCGGCGCCCGGCGGCUCGAGCCCGGGUAAGUGUCAAUAGUCUGCAUGCCGCCGGGCGCCAUGCCUGCAGGUCGACUCUAGAAAACAUG”, for which the binding signal with PUM1 PUF domain R5-MRR is 4.14 log2 enrichment (interaction score); with PUM1 PUF domain R5-TSR it was 5.55 log2 enrichment (interaction score); in the test with PUM1 PUF domain R5-QQR, 6.22 log2 enrichment (interaction score); in the test with PUM1 PUF domain R5-RKI it was 3.24 log2 enrichment (interaction score).

Regarding “GGCUAGAACUAGUGGAUCCCCCGGCGCCCGGCGGCUCGAGCCCGGGUAAGUGCAAAUAGUCUGCAUGCCGCCGGGCGCCAUGCCUGCAGGUCGACUCUAGAAAACAUG”, the figures for the binding signal with PUM1 PUF domain R6-NHR and in the test with PUM1 PUF domain R6-GYR were 5.94 log2 enrichment (interaction score) and 5.76 log2 enrichment (interaction score), respectively.

For “GGCUAGAACUAGUGGAUCCCCCGGCGCCCGGCGGCUCGAGCCCGGGUAAGUGUUAAUAGUCUGCAUGCCGCCGGGCGCCAUGCCUGCAGGUCGACUCUAGAAAACAUG”, in the test with PUM1 PUF domain R5-CQR, the binding signal is 3.55 log2 enrichment (interaction score).

For “GGCUAGAACUAGUGGAUCCCCCGGCGCCCGGCGGCUCGAGCCCGGGUAAGUGUAAAAAGUCUGCAUGCCGCCGGGCGCCAUGCCUGCAGGUCGACUCUAGAAAACAUG”, in the test with PUM1 PUF domain R2-LFC, the binding signal is 3.16 log2 enrichment (interaction score).
